Activity calls are given as the source filed them.
Experiments:
[1] = small molecules captured by biotinylated probe aFSTL3 – biochemical, small-molecule microarray, fluorescence 635/667, stem cell growth factor project, primary screen (AID 1064); settings: higher = more signal;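 further: measures binding of the biotinylated anti-FSTL3 antibody to printed compounds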
[2] = binders from COS7 lysate, DM2A8 probe, primary screen, torsin A project, cell lysate, small-molecule microarray, fluorescence 635/667 (AID 1065); settings: higher = more signal, COS7 lysate expressing mutant human TOR1A
[3] = small molecules captured by biotinylated probe aFGF2 – biochemical, small-molecule microarray, fluorescence 635/667, stem cell growth factor project, primary screen (AID 1067); settings: higher = more signal;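 further: measures binding of biotinylated aFGF2 protein to printed compounds on slides; z-score merges feature fluorescence and signal-to-noise across triplicate slides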
[4] = small molecules captured by biotinylated probe aFGF10 – biochemical, small-molecule microarray, fluorescence 635/667, stem cell growth factor project, primary screen (AID 1071); settings: higher = more signal;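 further: score merges 667 nm spot intensity and signal to noise from triplicate slides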
[5] = target: Neurogenic locus notch homolog protein 2 (Homo sapiens) (UniProt Q04721); assay: small molecules binding Notch2 protein – biochemical, small-molecule microarray, 635 nm fluorescence, stem cell growth factors, primary screen (AID 1073); settings: higher = more signal
[6] = target: Pro-neuregulin-1, membrane-bound isoform (Homo sapiens) (UniProt Q02297); assay: small molecules binding neuregulin-1 protein – biochemical, small-molecule microarray, fluorescence 635/667, psychiatric disease protein project, primary screen (AID 1075); settings: NRG1 binding, 635 nm fluorescence, higher = more signal;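 further: score combines 667 nm spot fluorescence with signal to noise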
[7] = system: Neuregulin-1 EGF-like domain; assay: small molecules binding NRG1 EGF domain – biochemical, small-molecule microarray, 635 nm fluorescence, primary screen (AID 1081); settings: higher = more signal;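 further: binding of the protein to compounds printed on small-molecule microarray slides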
[8] = FRG1 expression reporter modulators in myotubes – cell-based, C2C12 myotubes, firefly/Renilla luciferase, luminescence, FRG1 inhibition for FSHD, primary screen (AID 1084); settings: FRG1 promoter luciferase, higher = more signal, called active from +8 up or from −8 down
[9] = small molecules captured by biotinylated probe aFST – biochemical, small-molecule microarray, fluorescence 635/667, stem cell growth factor project, primary screen (AID 1086); settings: higher = more signal;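 further: score merges 667 nm fluorescence with signal-to-noise of each printed compound spot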
[10] = binders of probe aHhip on microarray, primary screen, stem cell growth factor project, biochemical, small-molecule microarray, fluorescence 635/667 (AID 1087); settings: higher = more signal;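 further: score merges spot fluorescence at 667nm with spot signal to noise ratio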

Chain of Neurogenic locus notch homolog protein 2 (Homo sapiens) (Q04721 whole entry, looked up, canonical isoform): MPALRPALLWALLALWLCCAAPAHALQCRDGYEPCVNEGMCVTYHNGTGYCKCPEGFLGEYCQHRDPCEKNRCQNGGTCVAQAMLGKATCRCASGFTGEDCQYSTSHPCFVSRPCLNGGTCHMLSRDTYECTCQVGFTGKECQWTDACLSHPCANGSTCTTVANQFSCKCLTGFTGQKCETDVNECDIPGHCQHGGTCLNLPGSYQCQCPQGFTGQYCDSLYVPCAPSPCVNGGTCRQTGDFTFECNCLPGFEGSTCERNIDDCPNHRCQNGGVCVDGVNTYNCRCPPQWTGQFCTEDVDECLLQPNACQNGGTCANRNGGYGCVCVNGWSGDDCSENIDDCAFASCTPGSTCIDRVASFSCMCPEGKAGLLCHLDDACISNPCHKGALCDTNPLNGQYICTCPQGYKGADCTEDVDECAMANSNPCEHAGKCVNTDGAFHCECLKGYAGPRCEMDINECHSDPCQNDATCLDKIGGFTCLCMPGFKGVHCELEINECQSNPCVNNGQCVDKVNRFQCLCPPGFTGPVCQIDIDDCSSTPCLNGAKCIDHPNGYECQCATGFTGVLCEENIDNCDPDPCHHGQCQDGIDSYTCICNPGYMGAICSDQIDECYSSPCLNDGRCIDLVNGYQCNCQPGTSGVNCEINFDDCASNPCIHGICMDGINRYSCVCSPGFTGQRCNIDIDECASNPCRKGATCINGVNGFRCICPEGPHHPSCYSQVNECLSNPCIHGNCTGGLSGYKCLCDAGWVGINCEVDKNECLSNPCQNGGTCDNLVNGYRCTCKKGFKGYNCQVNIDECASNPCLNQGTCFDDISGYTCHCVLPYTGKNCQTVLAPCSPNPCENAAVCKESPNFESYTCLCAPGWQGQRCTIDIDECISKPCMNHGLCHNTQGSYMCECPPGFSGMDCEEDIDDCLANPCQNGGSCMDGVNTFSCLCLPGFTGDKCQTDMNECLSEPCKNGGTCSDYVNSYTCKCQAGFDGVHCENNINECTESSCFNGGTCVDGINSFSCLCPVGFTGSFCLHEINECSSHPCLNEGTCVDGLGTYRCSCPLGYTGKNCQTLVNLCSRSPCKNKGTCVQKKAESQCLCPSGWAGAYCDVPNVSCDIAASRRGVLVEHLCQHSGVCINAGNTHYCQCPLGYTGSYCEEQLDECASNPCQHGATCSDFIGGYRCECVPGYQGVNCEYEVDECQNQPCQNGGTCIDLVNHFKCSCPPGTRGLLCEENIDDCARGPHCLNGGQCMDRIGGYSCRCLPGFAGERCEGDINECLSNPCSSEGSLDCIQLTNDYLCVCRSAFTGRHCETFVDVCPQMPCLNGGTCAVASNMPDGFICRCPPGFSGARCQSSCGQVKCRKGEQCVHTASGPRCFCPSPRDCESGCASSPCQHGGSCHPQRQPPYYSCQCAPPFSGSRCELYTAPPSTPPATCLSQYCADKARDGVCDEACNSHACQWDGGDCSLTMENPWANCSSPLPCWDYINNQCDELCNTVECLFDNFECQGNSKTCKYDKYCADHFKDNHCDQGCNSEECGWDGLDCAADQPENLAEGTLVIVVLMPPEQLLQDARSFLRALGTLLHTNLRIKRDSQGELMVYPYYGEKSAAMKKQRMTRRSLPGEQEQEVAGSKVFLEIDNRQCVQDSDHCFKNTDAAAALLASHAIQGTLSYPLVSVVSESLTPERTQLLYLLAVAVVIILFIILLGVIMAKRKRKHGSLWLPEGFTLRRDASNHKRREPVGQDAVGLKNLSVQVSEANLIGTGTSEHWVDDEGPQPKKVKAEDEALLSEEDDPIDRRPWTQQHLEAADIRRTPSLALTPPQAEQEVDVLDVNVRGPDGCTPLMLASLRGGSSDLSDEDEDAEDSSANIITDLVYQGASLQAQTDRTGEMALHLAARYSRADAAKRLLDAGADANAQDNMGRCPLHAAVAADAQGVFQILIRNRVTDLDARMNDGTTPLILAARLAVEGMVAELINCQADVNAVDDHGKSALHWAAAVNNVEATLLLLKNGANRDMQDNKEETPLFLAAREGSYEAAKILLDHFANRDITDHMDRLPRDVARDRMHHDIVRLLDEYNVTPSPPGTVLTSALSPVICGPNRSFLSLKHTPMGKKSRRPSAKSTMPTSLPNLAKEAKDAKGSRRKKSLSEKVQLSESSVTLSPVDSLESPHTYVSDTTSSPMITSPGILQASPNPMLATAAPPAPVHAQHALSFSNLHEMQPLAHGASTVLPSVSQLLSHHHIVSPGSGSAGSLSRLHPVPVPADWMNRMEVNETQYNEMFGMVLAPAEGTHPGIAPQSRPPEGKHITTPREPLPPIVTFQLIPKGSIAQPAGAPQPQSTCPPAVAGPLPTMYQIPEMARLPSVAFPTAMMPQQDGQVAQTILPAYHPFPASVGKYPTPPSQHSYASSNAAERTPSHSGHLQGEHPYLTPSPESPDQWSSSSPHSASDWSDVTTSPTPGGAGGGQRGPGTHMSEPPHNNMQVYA
Chain of Pro-neuregulin-1, membrane-bound isoform (Homo sapiens) (Q02297 whole entry, looked up, the tested form may be a part, canonical isoform): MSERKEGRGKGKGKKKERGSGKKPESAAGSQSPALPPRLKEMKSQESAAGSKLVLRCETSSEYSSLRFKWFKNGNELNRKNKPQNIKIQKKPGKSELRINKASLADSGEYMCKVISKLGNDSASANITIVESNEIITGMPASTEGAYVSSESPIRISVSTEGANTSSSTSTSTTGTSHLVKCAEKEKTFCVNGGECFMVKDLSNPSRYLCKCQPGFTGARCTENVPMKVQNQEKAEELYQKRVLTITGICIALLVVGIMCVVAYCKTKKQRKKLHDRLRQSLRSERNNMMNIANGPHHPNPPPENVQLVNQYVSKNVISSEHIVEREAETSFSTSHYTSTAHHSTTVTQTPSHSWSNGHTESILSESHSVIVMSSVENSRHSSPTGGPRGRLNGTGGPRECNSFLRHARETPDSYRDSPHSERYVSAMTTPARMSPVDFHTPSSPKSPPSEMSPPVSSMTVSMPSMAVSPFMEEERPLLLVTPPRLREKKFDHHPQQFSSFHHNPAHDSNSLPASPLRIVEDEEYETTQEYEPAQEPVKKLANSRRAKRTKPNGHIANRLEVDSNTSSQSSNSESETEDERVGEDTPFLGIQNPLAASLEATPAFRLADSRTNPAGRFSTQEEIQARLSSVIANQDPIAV

| Structure (SMILES) | composite z-score [1] | composite z-score [2] | composite z-score [3] | composite z-score [4] | composite z-score [5] | composite z-score [6] | composite z-score [7] | z-score [8] | composite z-score [9] | composite z-score [10] |
| --- | --- | --- | --- | --- | --- | --- | --- | --- | --- | --- |
| O=C(c1ccccc1)N1Cc2ccccc2C[C@@]2(COC(c3ccc(OCCCO)cc3)=N2)C1=O | -0.0932 | 0.711 | 0.0292 | 0.591 | 1.03 | 0.0612 | 1.25 | -0.187 (inactive) | 0.146 | -0.0296 |
| CCCCCN1CC=CC23O[C@@H]4C=CCCOC(=O)C4[C@H]2C(=O)N(CCCCCO)[C@@H]3C1=O (stereo not given in full) | 0.262 | 1.2 | -0.195 | -0.168 | -0.814 | 0.927 | 1.55 | -0.666 (inactive) | -0.432 | -0.45 |
| CCOC(=O)C[C@H]1[C@H](OC(=O)c2ccc(C(=O)c3ccccc3)cc2)[C@@H](NC(=O)c2ccccc2)c2cc(OCCCO)ccc2N1C(=O)Cc1ccc(OC)cc1 | 0.0814 | 0.128 | -0.0502 | 0.153 | 0.12 | -0.126 | 0.532 | -1.09 (inactive) | 0.0512 | -0.0237 |
| C=C(CC1([C@@H](NP(=O)(c2ccccc2)c2ccccc2)[C@H]2C[C@@H]2CCCC)CC1)c1ccccc1 | 0.591 | -0.417 | -0.218 | 0.194 | 1.42 | 0.896 | 0.843 | 2.47 (inactive) | 1.07 | 0.419 |
| O=C(NCCN1CCOCC1)C1N=C(c2ccc(OCCCO)cc2)N(c2ccccc2)O1 (stereo not given) | 0.377 | 1.4 | 0.071 | 0.318 | 1.48 | 0.561 | 1.3 | 4.31 (inactive) | 0.524 | 0.075 |
| CCOC(=O)C[C@H]1[C@H](OC(=O)c2ccccc2-c2ccccc2)[C@@H](NC(=O)CC(C)C)c2cc(OCCCO)ccc2N1C(=O)Cc1ccc(OC)cc1 | -0.259 | 0.43 | -0.104 | 0.225 | 0.135 | 0.173 | -0.155 | 0.506 (inactive) | 0.327 | -0.199 |
| CCCC#C[Si](O[C@H](CC)c1cn(Cc2cccc(Cl)c2)nn1)(C(C)C)C(C)C | -0.468 | -0.139 | -0.0865 | 0.85 | 0.831 | -0.0184 | 1.15 | 0.414 (inactive) | 0.0751 | -0.137 |
| CN(C)CCCCCCNC(=O)[C@H]1C[C@H]2C(=O)N3CCC[C@H]3C(=O)N2[C@H]1c1ccc(O)cc1 | -0.0698 | 1.93 | 0.0082 | 1.16 | 0.863 | 0.854 | 1.49 | 3.92 (inactive) | 0.2 | 0.151 |
| COc1ccc([Si](C)(C)[C@@H]2[C@@H](CCO)O[C@]3(C(=O)N(Cc4ccc(N(C=O)c5ccccc5)cc4)c4ccccc43)[C@H]2C)cc1 | 0.235 | 0.0422 | -0.0332 | 0.255 | 0.719 | 0.508 | 0.565 | -3.73 (inactive) | 0.643 | -0.0994 |
| [N-]=[N+]=Nc1ccccc1[C@H]1OC(c2ccc(OCCCO)cc2)=N[C@@]1(CCS(=O)(=O)c1ccccc1)C(N)=O | 1.5 | 0.449 | 0.0797 | 1.07 | 0.742 | 0.9 | 1.34 | 3.44 (inactive) | 1.04 | 0.111 |
| CC(C)CNC(=O)[C@@]1(Cc2ccccc2I)c2ccccc2C(=O)N(C2CCCCC2)[C@H]1c1ccc(CO)cc1 | 0.654 | 1.26 | 0.162 | 0.685 | 0.142 | 0.925 | 1.05 | -3.41 (inactive) | 0.481 | 0.702 |
| C=CCN1C(=O)[C@]2(O[C@H](CCn3cc([C@H](O)c4ccccc4)nn3)[C@@H]([Si](C)(C)c3ccc(OC)cc3)[C@@H]2C)c2ccccc21 | 0.202 | -0.602 | -0.0894 | -0.264 | -0.439 | 0.093 | -0.0113 | -0.356 (inactive) | -0.366 | -0.264 |
| CC(C)N1C(=O)C[C@@](C(=O)NCC(F)(F)F)(c2ccc([N+](=O)[O-])cc2)[C@H]1c1ccc(CO)cc1 | 0.27 | 0.513 | -0.147 | -0.336 | -0.545 | 0.769 | 0.541 | -0.468 (inactive) | -0.531 | -0.0994 |
| O=C1c2ccccc2[C@](Cc2ccccc2I)(C(=O)NCCN2CCOCC2)[C@H](c2ccc(CO)cc2)N1Cc1ccccc1Cl | 0.118 | 0.469 | 0.07 | 0.915 | 1.13 | 1.24 | 1.29 | -1.96 (inactive) | 0.511 | 0.0274 |
| COc1ccccc1CN1C(=O)c2ccccc2[C@@H](C(=O)NC2CC2)[C@@H]1c1ccc(CO)cc1 | 0.11 | 0.293 | 0.0233 | 0.986 | 1.48 | 1.12 | 1.29 | -3.17 (inactive) | 0.592 | 0.075 |
| O=C(OCc1ccccc1)C1=CCC2c3[nH]c4ccccc4c3C(=O)C1N2S(=O)(=O)c1ccccc1[N+](=O)[O-] (stereo not given) | -0.154 | -0.0749 | 0.105 | 0.982 | 1.7 | 1.65 | 1.19 | -4.32 (inactive) | 0.627 | 0.0759 |
| COCCOC(=O)N1C(=O)[C@@]2(c3cc(C#CCNC(N)=O)ccc31)[C@H](C(=O)N1CCN(c3ncccn3)CC1)[C@H]1C(=O)O[C@H](c3ccccc3)[C@H](c3ccccc3)N1[C@@H]2c1ccc(OCCO)cc1 | 0.0392 | 0.382 | 0.0465 | 0.719 | 0.795 | 0.821 | 0.87 | 0.0006 (inactive) | 0.601 | 0.0939 |

| Structure (SMILES) | composite z-score [1] | composite z-score [2] | composite z-score [3] | composite z-score [4] | composite z-score [5] | composite z-score [6] | composite z-score [7] | z-score [8] | composite z-score [9] | composite z-score [10] |
| --- | --- | --- | --- | --- | --- | --- | --- | --- | --- | --- |
| COC(=O)C(CC#Cc1ccc2c(c1)[C@]1(C(=O)N2)[C@H](c2ccc(OCCO)cc2)N2[C@H](c3ccccc3)[C@H](c3ccccc3)OC(=O)[C@H]2[C@@H]1C(=O)Nc1nc2ccccc2s1)C(=O)OC | -0.319 | -0.164 | 0.0519 | 0.465 | 1.03 | 1.36 | 1.19 | 2.62 (inactive) | 0.582 | 0.0156 |
| C=CC[C@@]1(C(=O)NCCN2CCOCC2)N=C(c2ccc(OCCCO)cc2)O[C@@H]1c1ccccc1N=[N+]=[N-] | 1.4 | -0.355 | -0.119 | 0.686 | 0.322 | 1.37 | 1.03 | 2.98 (inactive) | 0.803 | -0.0645 |
| Cc1ccc(S[C@]2(C(=O)NCCCN(C)C)CC(=O)N(Cc3cc(C(F)(F)F)cc(C(F)(F)F)c3)[C@@H]2c2ccc(CO)cc2)cc1 | -0.16 | -0.594 | -0.159 | -0.145 | -1.28 | 0.494 | -0.624 | 0.318 (inactive) | -0.482 | -0.0645 |
| C=CCOC(=O)[C@H]1[C@@H]2C(=O)O[C@@H](c3ccccc3)[C@@H](c3ccccc3)N2[C@@H](c2ccc(OCCOC(=O)[C@H]3C[C@H]4C(=O)N[C@@H](CCCC[N+](C)(C)C)C(=O)N4[C@H]3c3ccc(O)cc3)cc2)[C@]12C(=O)Nc1ccc(I)cc12 | -0.301 | 1.33 | -0.0904 | -0.333 | -0.295 | 2.05 | 0.595 | 2.93 (inactive) | -0.333 | 0.6 |
| C=CCC(OC(C)=O)[C@@H]1[C@@H](N(Cc2ccc(-c3ccccc3)cc2)C(=O)c2ccc(-c3ccccc3)cc2)c2cc(OCCCO)ccc2N1C(=O)Cc1ccc2ccccc2c1 (stereo not given in full) | -0.519 | 0.574 | -0.117 | 0.0381 | 0.186 | 0.0278 | -0.6 | 0.187 (inactive) | 0.2 | -0.0631 |
| CC[C@@H]1C=C(C(=O)O)[C@H](c2ccc(Br)cc2)N1S(=O)(=O)c1ccc(C)cc1 | 0.191 | 0.0963 | 0.0746 | 0.638 | 1.26 | 1.93 | 0.503 | -1.18 (inactive) | 0.614 | 0.141 |
| O=C(NCCN1CCOCC1)[C@@H]1c2ccccc2C(=O)N(C2CCCCC2)[C@H]1c1ccc(CO)cc1 | 0.64 | -0.324 | -0.0616 | -0.413 | -0.194 | 0.96 | 0.872 | -0.658 (inactive) | 0.106 | -0.271 |
| O=C1C2C=CC(C(O)CCc3ccccc3)N(Nc3ccccc3F)C2C(=O)N1c1ccccc1 (stereo not given) | -0.114 | 0.203 | 0.179 | 0.763 | 1.68 | 0.572 | 1.15 | 0.957 (inactive) | 1.16 | -0.191 |
| C=CCOC(=O)[C@H]1[C@@H]2C(=O)O[C@@H](c3ccccc3)[C@@H](c3ccccc3)N2[C@@H](c2ccc(OCCOC(=O)[C@H]3C[C@H]4C(=O)N[C@@H](CCCCNC(C)=O)C(=O)N4[C@H]3c3cccc(OCCO)c3)cc2)[C@]12C(=O)Nc1ccccc12 | -0.0212 | 1 | -0.0723 | 0.732 | 0.279 | 0.786 | 1.11 | 1.12 (inactive) | -0.047 | -0.0994 |
| CCCc1cc2c(n1Cc1cc(F)cc(F)c1)C(C)C1CN(C(=O)c3ccccc3)C(C)(C(=O)OC)C21 (stereo not given) | 1.25 | 1.77 | 0.256 | 0.426 | 1.71 | 1.62 | 1.18 | 0.0046 (inactive) | 1.58 | 0.441 |
| CN1C(=O)C2C=CC(C(O)c3ccccc3)N(N(c3ccccc3)c3ccccc3)C2C1=O (stereo not given) | -0.034 | 0.287 | 0.0561 | 0.332 | 0.924 | 0.647 | 0.553 | 0.815 (inactive) | 0.474 | 0.245 |
| CC(=O)NCCCC[C@@H]1NC(=O)[C@@H]2C[C@H](C(=O)NCCCCCNC(=O)CS)[C@H](c3cccc(OCCO)c3)N2C1=O | -0.525 | -0.047 | -0.211 | 0.37 | 0.121 | -0.122 | 0.709 | 0.618 (inactive) | -0.195 | -0.212 |
| CCOC(=O)C1=C[C@@H](C(C)(C)C)N(S(=O)(=O)c2ccc(C)cc2)[C@H]1c1ccc(F)cc1 | -0.272 | 0.59 | 0.0434 | 0.619 | 1.59 | -0.11 | 0.69 | -0.705 (inactive) | 1.05 | -0.0324 |
| COC(=O)C[C@H]1O[C@]2(C(=O)N(C)c3ccccc32)[C@@H](C)[C@@H]1[Si](C)(C)F | -0.54 | 0.109 | -0.131 | 0.626 | 0.423 | -0.133 | 0.346 | -1.35 (inactive) | -0.0253 | 0.141 |
| C=C(CCCC)/C(=C/C[C@H](OC(=O)c1ccncc1)c1ccccc1OCCO)c1cnc2ccccc2c1 | -0.345 | 1.04 | -0.0544 | 0.706 | 0.965 | 0.424 | 1.05 | -0.756 (inactive) | 0.228 | 0.126 |
| CNS(=O)(=O)c1ccc(C)cc1 | -0.366 | 0.182 | -0.14 | 0.248 | 0.192 | -0.0687 | 0.314 | -0.443 (inactive) | 0.209 | -0.0346 |

Source: PubChem BioAssay
